# Measured values: PubChem BioAssay (NCATS)
# Values without a mark were called inactive. Inconclusive results are not listed. Calls of active or inactive are those of the source. Unless noted, calls come from the whole dose curve; as a rule, active = well fitted curve in either direction with a large enough effect (not every such curve was filed as active); inconclusive = small, poorly fitted or top-dose-only effect, or another doubt; inactive = flat fitted curve, though single readings scatter.
# How the values were obtained:
# [1] = AP1 Signaling Pathway (AID 357); conditions: ME-180 AP-1-bla reporter, EGF-induced, beta-lactamase ratio, 5 h; at 17.2 µM (top of the series) unless noted; note: % is set by controls: 0 for no effect and ±100 for the full control effect
# How it was run: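 In this screen, ME-180 cells in Opti-MEM with 0.5% dialyzed FBS received EC50 EGF and compound titrations for 5 h. AP-1 reporter beta-lactamase was detected via CCF4 ratio, giving AC50 for positive and negative modulators.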
# [2] = NFAT Signaling Pathway (AID 444); conditions: Jurkat NFAT-bla M1, carbachol, beta-lactamase ratio, 5 h; at 17.2 µM (top of the series) unless noted;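 note: carbachol stimulus at about its EC50 of 1 µM final; % is set by controls: 0 for no effect and ±100 for the full control effect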
# How it was run: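 Read-out: CCF4 FRET ratio (460 nm/530 nm) after 1 h RT dye loading, used for %activity and AC50 from titration series. Cells: Jurkat NFAT-β-lactamase/M1 line, treated with compound plus 1 uM carbachol for 5 h, 37 °C.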
# [3] = Stat Signaling Pathway (AID 446); conditions: ME-180 SIE beta-lactamase reporter, IL-6 stimulated, 5 h; at 17.2 µM (top of the series) unless noted;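 note: ME-180 cervical cancer cells given 40 pM IL-6 alongside compound; SIE-controlled beta-lactamase reporter measured as 460/530 nm FRET emission ratio; % is set by controls: 0 for no effect and ±100 for the full control effect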
# How it was run: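 Reporter line: ME-180 cervical carcinoma, SIE-beta-lactamase. Treatment: compound with 40 pM IL-6, 5 hrs, 37 C, in low-serum OPTI-MEM with 10 mM HEPES pH 7.3. Detection: 460/530 nm fluorescence.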
# [4] = target: Glucocorticoid receptor (Homo sapiens) (UniProt P04150); assay: GR-GFP Redistribution (AID 450;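 active = compounds whose dose series gives a full or clear partial fitted curve of increased nuclear translocation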; note: potency is the fitted concentration of half-maximal effect)
# Glucocorticoid receptor (Homo sapiens), sequence (P04150 whole entry, looked up): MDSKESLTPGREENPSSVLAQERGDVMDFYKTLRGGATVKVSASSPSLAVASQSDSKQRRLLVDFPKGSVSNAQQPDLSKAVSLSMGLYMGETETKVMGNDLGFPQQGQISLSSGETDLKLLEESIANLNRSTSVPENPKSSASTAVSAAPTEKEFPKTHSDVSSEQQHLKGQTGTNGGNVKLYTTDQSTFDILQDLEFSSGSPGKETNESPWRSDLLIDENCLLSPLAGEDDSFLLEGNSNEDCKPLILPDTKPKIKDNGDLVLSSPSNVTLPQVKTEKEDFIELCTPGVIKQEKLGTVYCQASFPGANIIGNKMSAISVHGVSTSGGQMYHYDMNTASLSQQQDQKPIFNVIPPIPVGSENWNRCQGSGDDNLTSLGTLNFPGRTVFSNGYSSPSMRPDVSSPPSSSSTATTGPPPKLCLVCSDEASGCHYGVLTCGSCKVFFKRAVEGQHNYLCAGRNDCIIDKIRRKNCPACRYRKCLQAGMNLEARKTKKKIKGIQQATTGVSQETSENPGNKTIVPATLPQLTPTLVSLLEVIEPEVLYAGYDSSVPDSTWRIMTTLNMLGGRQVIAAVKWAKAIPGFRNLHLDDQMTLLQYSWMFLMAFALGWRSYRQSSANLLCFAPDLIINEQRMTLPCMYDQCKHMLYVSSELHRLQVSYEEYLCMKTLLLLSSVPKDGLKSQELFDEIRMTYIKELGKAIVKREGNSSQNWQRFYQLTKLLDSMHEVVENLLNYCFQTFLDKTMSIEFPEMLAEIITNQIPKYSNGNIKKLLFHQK
SMILES,"activity change, negative = inhibition [1] [%]","activity change, negative = inhibition [2]","activity, negative = inhibition [3] [%]",Potency [4] [µM]
CCOC(=O)C1=C(c2ccccc2)NC(SCC(=O)Nc2ccccc2C)=C(C#N)C1c1ccco1 (stereo not drawn),-1.47,-6.28%,-9.31,> 20.6
CCCSc1nc(O)c(C2OC(=O)c3c2ccc(OC)c3OC)c(=O)n1C (stereo not drawn),17.4,-4.09%,3.93,> 20.6
COc1c(O)ccc2cnn(-c3ccccc3C)c(=O)c12,12.5,-7.24%,25.4,> 20.6
CC(C)C1C(C#N)=C(N)Oc2n[nH]c(C(C)(C)C)c21 (stereo not drawn),-20.9,-6.87%,-18.4,> 20.6
Clc1ccc(-n2ncc3c(NCCCn4ccnc4)ncnc32)cc1,-4.22,-6.43%,-0.823,> 20.6
CC(=O)NCCCCCCNC(C)=O,10.3,-0.404%,2.41,> 20.6
CCOC(=O)c1oc2cc(O)cc(C)c2c(=O)c1-c1cscn1,0.0813,11.5%,-0.432,> 20.6
Nc1ccc2ncccc2c1N,5.69,-85.4% (active),-11.2,> 20.6
CCCCOc1ccccc1C(=O)NCCCC(=O)O,-11.8,-5.11%,8.07,> 20.6
Cc1ccc(-c2ccccc2NC(=O)C2C3C=CC(C3)C2C(=O)O)o1 (stereo not drawn),-3.25,-9.53%,11.2,> 20.6
CC1CN(C2CCN(C(=O)COc3ccccc3)CC2)CC(C)O1 (stereo not drawn),-6.79,-12.5%,-1.27,> 20.6
O=C1C=C(O)CC(c2ccc(Cl)c(Cl)c2)C1 (stereo not drawn),7.55,-10.9%,-4.42,> 20.6
CCC(=O)Nc1ccc(-c2nnc(SCC(=O)NCC3CCCO3)n2C)cc1 (stereo not drawn),-2.29,-1.98%,1.52,> 20.6
CCC(=O)Nc1cccc(-c2nnc(SCC(=O)NCc3ccco3)n2C)c1,-2.45,6.34%,-2.86,> 20.6
CNC(=O)C1CC(=O)N(Cc2ccccc2)C(=Nc2ccc(OC)cc2)S1 (stereo not drawn),-3.9,4.86%,-6.63,> 20.6
Cc1ccc(S(=O)(=O)NCC(=O)OCN2C(=O)c3ccccc3C2=O)cc1,2.06,-25.1%,9.1,> 20.6
CCOC(=O)CC(=O)CSc1nc2c(cc1C#N)CCCCCC2,-15.8,2.93%,-11.8,> 20.6
Nc1nnnn1/N=C/c1cccs1,7.92,-9.98%,2.51,> 20.6
Cc1ccc(N(CN2C(=O)C3CC=CCC3C2=O)C(=O)c2ccco2)cc1Cl (stereo not drawn),-4.76,9.09%,-11,> 20.6
CC1=C(c2ccc(Cl)cc2)[N+](=O)C(C)(C)N1[O-],8.72,13.4%,-0.945,> 20.6
Cc1nc2sc(C#N)c(N)c2c2c1CCCC2,-15.7,-7.96%,-6.2,> 20.6
O=C1C=C(O)CC(c2ccco2)C1 (stereo not drawn),10.5,-7.18%,3.18,> 20.6
COc1cc(C2C3C(=O)N(c4ccc(F)cc4)C(=O)C3ON2c2ccccc2)ccc1O (stereo not drawn),-17.6,0.386%,-1.27,> 20.6
CCN(CC)CCN1C(=O)C(O)=C(C(=O)c2ccco2)C1c1ccccn1 (stereo not drawn),-3.97,-0.0336%,3.83,> 20.6
O=C(O)c1ccc(COCC(F)(F)C(F)F)o1,10.1,28.1%,2.03,> 20.6
Cc1cc(C)n2c3c(c(C#N)c2n1)CC(C)(C)OC3,5.4,-2.38%,-0.114,> 20.6

SMILES,"activity change, negative = inhibition [1] [%]","activity change, negative = inhibition [2]","activity, negative = inhibition [3] [%]",Potency [4] [µM]
Cc1ccc2[nH]c3c(NCCN4CCOCC4)ncnc3c2c1,-6.77,7.47%,0.396,> 20.6
c1ccc(C2=Nn3c(nnc3-c3ccccn3)SC2)cc1,-4.27,-8.45%,5.46,> 20.6
CCOC(=O)c1[nH]c2ccc(OC)cc2c1C,-0.35,-6.84%,6,> 20.6
CCOC(=O)C1=C(C)NC(=O)C1CC(=O)Nc1ccccc1 (stereo not drawn),-1.66,25.9%,3.03,> 20.6
CSc1nc(O)c(Cc2ccccc2)c(=O)[nH]1,-12.8,14.1%,0.301,> 20.6
O=C(NCc1ccccc1)c1ccc(=O)[nH]n1,2.35,-2.12%,5.54,> 20.6
CCOC(=O)Cc1[nH]nc2c1C(c1cc(OC)ccc1OC)C(C#N)=C(N)O2 (stereo not drawn),-11.5,-0.329%,-9.93,> 20.6
CN(C)CCCOC(=O)C1c2ccccc2Oc2ccccc21,9.34,-63.3% (active),-0.433,> 20.6
Cc1nnc(C)n1/N=C/c1cccn1C,4.24,13.1%,-1.54,> 20.6
Cn1c[n+](C)cc1/C=N/O,6.85,4.23%,-2.71,> 20.6
COc1ccc(NC(=O)c2c(C)cc(=O)oc2C)c(OC)c1,6.98,16.2%,10.7,> 20.6
COc1ccc(OC)c(C2/C(=C(/O)c3ccccc3)C(=O)C(=O)N2Cc2ccco2)c1 (stereo not drawn),-4.43,6%,-9.05,> 20.6
CC(C)CN1C(=O)c2ccc(C(=O)Nc3ccccn3)cc2C1=O,-5.2,27.9%,4.97,> 20.6
CN1CCN(Cc2c(O)c(Cl)cc3c(-c4ccccc4)cc(=O)oc23)CC1,-17.1,-1.47%,-7.42,> 20.6
COC(=O)c1cc(Br)c(=O)n(-c2nccs2)c1,1.9,-2.48%,2.73,> 20.6
S=c1[nH]nc(-c2ccco2)n1C1CCCCC1,-7.16,12.4%,1.34,> 20.6
COc1ccc(C2CC(=O)C(C=NCCN3CCOCC3)=C(O)C2)cc1 (stereo not drawn),18.9,-9.07%,-0.652,> 20.6
COc1ccc(CCNC(=O)c2ccc(=O)[nH]n2)cc1OC,-1.15,-8.89%,3.06,> 20.6
CC1(C)Cc2c(sc3c4nnnn4c4nnnn4c23)CO1,-28.3,-96.8% (active),-26.4,> 20.6
C=CCn1c(C2CC(=O)N(c3ccc(C)cc3)C2)nc2ccccc21 (stereo not drawn),-0.041,5.1%,5.25,> 20.6
COC(=O)CN(c1cc(OC)ccc1OC)S(=O)(=O)c1ccc(OC)c(OC)c1,-25.5,4.34%,-5.92,> 20.6
CC(=Nc1ccc(C)c(C)c1)C1=C(O)CCC1=O,13.3,-8.58%,24.8,> 20.6
FC(F)(F)c1cccc(-n2cccc2/C=N/n2cnnc2)c1,8.38,-0.658%,10.7,> 20.6
O=C(NCc1ccco1)c1ccc(=O)[nH]n1,-6.2,-1.91%,-5.82,> 20.6
O=P(O)(c1ccccc1)c1ccccc1O,6.62,7.27%,8.28,> 20.6
CCC(=O)Nc1cc(-c2nn(C)c(=O)c3ccccc23)ccc1N1CCCCC1,-16.8,-13.8%,-6.35,> 20.6
